PubChem BioAssay AID624330 (Southern Research Specialized Biocontainment Screening …, 2012)
Out of some 340,000 compounds screened, about 2,100 (0.62%) were called active. Only a sample is shown. Results with a measured potency or affinity are listed apart. A number with no mark means an inactive call.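 How the source made its calls: active means first-screen hits whose inhibition reached a set limit at any dose in the follow-up dose series; inconclusive means inhibition above the set first-screen limit but never retested; inactive means the rest.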

target: Rac GTPase-activating protein 1 (Homo sapiens) (UniProt Q9H0H5); assay: MgcRacGAP GTPase-activating activity inhibitors, confirmation, biochemical, ADP Hunter fluorescence, primary and confirmatory (AID 624330); conditions: MgcRacGAP-stimulated Rac1 GTP hydrolysis, at 30 µM, hits give high values, GST-tagged Rac1 F28L mutant substrate;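 further: fluorescence reports GDP produced by GAP-driven GTP hydrolysis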
Sequence (Q9H0H5 whole entry, looked up): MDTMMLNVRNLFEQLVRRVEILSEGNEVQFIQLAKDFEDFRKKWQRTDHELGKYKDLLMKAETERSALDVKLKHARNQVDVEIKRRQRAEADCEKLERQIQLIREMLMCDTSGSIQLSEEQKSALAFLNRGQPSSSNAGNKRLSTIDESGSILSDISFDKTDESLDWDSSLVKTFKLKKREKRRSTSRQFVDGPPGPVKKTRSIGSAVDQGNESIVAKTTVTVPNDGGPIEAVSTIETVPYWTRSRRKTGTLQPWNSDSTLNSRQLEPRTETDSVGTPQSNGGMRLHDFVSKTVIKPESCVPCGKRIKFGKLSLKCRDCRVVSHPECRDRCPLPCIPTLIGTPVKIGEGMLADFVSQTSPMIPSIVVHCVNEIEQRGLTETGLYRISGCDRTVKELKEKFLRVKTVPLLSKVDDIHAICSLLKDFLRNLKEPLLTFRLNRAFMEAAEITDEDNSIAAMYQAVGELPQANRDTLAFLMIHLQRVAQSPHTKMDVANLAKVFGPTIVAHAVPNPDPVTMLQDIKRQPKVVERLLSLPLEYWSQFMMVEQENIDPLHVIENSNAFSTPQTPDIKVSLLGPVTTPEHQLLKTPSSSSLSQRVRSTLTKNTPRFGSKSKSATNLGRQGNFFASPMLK

| SMILES | inhibition [%] |
| --- | --- |
| O=C(Nc1cccc(-c2cccc(F)c2)c1)C1CCN(Cc2ccco2)CC1 | 7.74 |
| O=C(NCCN1C(=O)S/C(=C\c2ccccc2F)C1=O)C1CCCN1C(=O)c1cccs1 (configuration not stated) | -14.1 |
| Cc1ccccc1OCC(=O)N/N=C/c1cn(Cc2ccccc2)c2ccccc12 | 3.64 |
| Cc1ccc2nc(-c3ccc(N4C(=N)SC5CS(=O)(=O)CC54)cc3)sc2c1 (configuration not stated) | 9.19 |
| CCOc1ccc(C(=O)N2CCC(C(=O)c3ccc4c(c3)OCCO4)CC2)cc1 | -2.21 |
| COc1ccc(/C=C2\CCCC(C(=O)C(F)(F)F)=C2O)cc1 | 4.33 |
| Cc1ccc(S(=O)(=O)Nc2ccc(S(=O)(=O)N3CCOCC3)cc2)cc1 | 0.84 |
| CC1CCc2sc(C(=O)NCCCn3ccnc3)cc2C1 (configuration not stated) | 5.91 |
| O=C(c1cc2c(=O)n3ccccc3nc2s1)N1CCN(Cc2ccccc2)CC1 | 4.57 |
| Cc1c(-n2c(=S)[nH]c3ccccc3c2=O)c(=O)n(-c2ccccc2)n1C | 4.22 |
| Cc1c(N=Cc2nc3ccccc3[nH]2)c(=O)n(-c2ccccc2)n1C | 17.9 |
| CC1=CC(=Nc2c(C)n(C)n(-c3ccccc3)c2=O)C=C(C)C1=O | -4.18 |
| Cc1c(N(C)C)c(=O)n(-c2ccccc2)n1C | 3.4 |
| CCC(C)C1=CC(=Nc2c(C)n(C)n(-c3ccccc3)c2=O)C=C(C(C)CC)C1=O (configuration not stated) | 9.72 |
| Cc1c(C(c2ccc(N(C)C)cc2)c2c(C)n(C)n(-c3ccccc3)c2=O)c(=O)n(-c2ccccc2)n1C | -5.89 |
| O=NNc1nc2ccccc2n1Cc1ccccc1 | 7.61 |
| CCOC(=O)C(NC(=O)Nc1ccc(F)cc1F)(Oc1ccc(F)cc1)C(F)(F)F (configuration not stated) | 7.05 |
| Cc1cc(NS(C)(=O)=O)c(=O)n(Cc2c(F)cccc2Cl)c1 | -0.27 |
| C=CCSc1nc2sc(C)c(C)c2c(=O)n1N | 2.09 |
| CCc1cc(Cn2nc(-c3ccccc3)cc2C(=O)NCC2CC2)on1 | 12 |
| COc1cc2c(cc1OC)C(c1cccs1)N(C(=O)c1cccc(S(=O)(=O)N(C)C)c1)CC2 (configuration not stated) | 5.21 |
| CCOc1ccc(S(=O)(=O)N2CCN(C(=O)CCOc3ccccc3C)CC2)cc1 | 3.82 |
| CCOc1ccc(NC(=O)COc2cccc3c2CCN(Cc2cccnc2)C3=O)cc1 | 0.41 |
| O=C1CC2(CCN(C(=O)c3cccc(Br)c3)CC2)Oc2ccccc21 | 3.6 |
| COc1cc2nc(Nc3ccc(F)cc3)nc(N)c2cc1OC | 6.17 |

| SMILES | inhibition [%] |
| --- | --- |
| COc1cc2[nH]c(=S)nc(NCCC(C)C)c2cc1OC | 20.9 |
| COc1ccc(C(=O)Nc2nc3cc(OC)c(OC)cc3c(=O)[nH]2)cc1 | 14.9 |
| COc1ccc(CCNc2nc(=S)[nH]c3cc(OC)c(OC)cc23)cc1OC | 39.9 |
| CSc1nc2c([nH]1)c(=S)n(C)c(=O)n2C | 8.34 |
| COC(=O)C(CC(C)C)NC(=O)CNC(=O)c1ccccc1C (configuration not stated) | 7.16 |
| COc1ccccc1N1CCN(C(=O)c2cccc(N3C(=O)C4C5C=CC(C5)C4C3=O)c2)CC1 (configuration not stated) | 9.14 |
| CC1=NNC(=O)C1Oc1ccccc1 (configuration not stated) | 10.8 |
| COc1ccc(C2C(=O)NN=C2C)cc1 (configuration not stated) | 22.1 |
| Cn1c(N)c(C(=O)COC(=O)/C=C/c2ccccc2)c(=O)n(C)c1=O | 1.47 |
| Cc1cnc(NC(=O)CN2CCN(c3ccccn3)CC2)s1 | 2.02 |
| CCOc1ccccc1N1CCN(CC(=O)Nc2ncc(C)s2)CC1 | 5.5 |
| c1ccc(COc2ncnc3c2ncn3CCCNCC2CCCO2)cc1 (configuration not stated) | 7.05 |
| Brc1ccccc1OCCCN1CCOCC1 | 14.8 |
| COc1ccccc1OCCCCN1CCCCC1 | 3.62 |
| Brc1ccccc1OCCN1CCOCC1 | 17.5 |
| COc1ccccc1OCCCCCCN1CCN(C)CC1 | -3.02 |
| COc1cc(C)ccc1OCCOCCOc1c(C)cc(C)cc1Br | 3.98 |
| CCn1c(COc2ccc(=O)n(-c3ccccc3)n2)nnc1SCc1ccccc1C | -2.27 |
| O=C(c1noc2c1CCCCC2)N1CCOCC1 | 1.03 |
| CC(C)CC(OC(=O)c1nsc(Cl)c1Cl)C(=O)NCC1CCCO1 (configuration not stated) | 5.99 |
| Cc1ccc(S(=O)(=O)N2CCN(c3c([N+](=O)[O-])cc(C(F)(F)F)cc3[N+](=O)[O-])CC2)cc1 | 6.82 |
| O=C(Nc1ccc2c(c1)OCO2)C1CCCCC1 | 6.05 |
| O=C(NC1CCCCCCC1)c1ccc2c(c1)OCO2 | 4.04 |
| CC(C)COC(=O)Cc1c(O)c2ccccc2[nH]c1=O | 1.69 |
| CN1CCCN(C(=O)c2cccc(Cl)c2)CC1 | 3.23 |

| SMILES | inhibition [%] |
| --- | --- |
| CCOC(=O)C1CCN(C(=O)c2cccc(Cl)c2)CC1 | 6.23 |
| CC(C)CC(CO)N1CCN(C(=O)c2cccc(Cl)c2)CCC1=O (configuration not stated) | 2.07 |
| O=C(c1cccnc1)N1CCN(C(=O)c2cccc(Cl)c2)CC1 | -2.27 |
| COc1ccc(N2C(=O)CC(N3CCN(c4ccc(S(C)(=O)=O)cc4)CC3)C2=O)cc1 (configuration not stated) | -1.2 |
| CN(C)c1ccc(P(=O)(OCc2ccccc2)C(O)c2ccccc2F)cc1 (configuration not stated) | 0.52 |
| O=C(Nc1ccc(F)cc1)Nc1nnc(COc2ccccc2F)s1 | 10.4 |
| CCOc1cc(S(=O)(=O)NCc2cccs2)ccc1Cl | 8.13 |
| CN(C1=NC(=O)CS1)c1ccc(O)cc1 | 9.21 |
| CC(=O)NC1=NC(=O)CS1 | 2.93 |
| COc1ccc(S(=O)(=O)N2CCC(N3CCCC3)CC2)cc1 | 21 |
| Cc1ccc2oc(=O)n(CCOc3ccccc3C)c2c1 | 0.34 |
| N=C1S/C(=C\c2ccc(-c3ccccc3C(=O)O)o2)C(=O)N1c1ccc2c(c1)OCO2 | 19.7 |
| Cc1c(C(=O)O)cccc1-c1ccc(/C=C2/NC(=O)N(c3ccccc3)C2=O)o1 | -7.26 |
| O=C(O)c1ccccc1SC1CC(=O)N(c2ccc3c(c2)OCO3)C1=O (configuration not stated) | -5.78 |
| O=C(O)c1ccccc1-c1ccc(/C=C2\SC(=O)N(c3ccccc3)C2=O)o1 | 6.66 |
| COC(=O)c1ccc(Sc2ccccc2NS(=O)(=O)c2ccc(OC)cc2)nc1 | 7.44 |
| CC1(c2nnc(-c3cccc(Cl)c3)o2)CC(c2ccccc2F)=NO1 (configuration not stated) | 5.14 |
| CCn1nc(C)c(/C=N/NC(=O)c2ccoc2C)c1C | 1.28 |
| O=C1CC(/C=C/c2ccccn2)=Nc2ccccc2N1 | -8.85 |
| O=C(O)c1cc(N/N=C/c2ccc(-c3ccccc3)cc2)ccc1Cl | 5.89 |
| O=C(O)c1cc(N/N=C/c2cccc3ccccc23)ccc1Cl | 11.3 |
| CC(C)n1cc(/C=N/Nc2ccc(C(=O)O)cc2)c2ccccc21 | 24.1 |
| COc1ccc2ccccc2c1/C=N/Nc1ccc(Cl)c(C(=O)O)c1 | 17.1 |
| CC(C)CC1NC(=O)c2cc3ccccc3cc2-n2c1nc1ccc(Cl)cc1c2=O (configuration not stated) | 6.29 |
| COCCCNC(=S)NC1CC2CCCC(C1)N2Cc1ccco1 (configuration not stated) | 13.1 |

| SMILES | inhibition [%] |
| --- | --- |
| Nc1ccc(N2CCCCC2)c(S(=O)(=O)Nc2ccc(Cl)cc2)c1 | 3.13 |
| COc1ccccc1NS(=O)(=O)c1cc(N)ccc1N1CCCCC1 | 5.74 |
| COc1ccccc1NS(=O)(=O)c1cc(N)ccc1N1CCOCC1 | 16.4 |
| O=C(Nc1ccc(N2CCCC2)c(S(=O)(=O)Nc2cccc(C(F)(F)F)c2)c1)c1cccs1 | 7.15 |
| O=C(NNC(=O)c1cc2ccccc2cc1O)c1cccs1 | 3.14 |
| Cc1cccc(N2CCN(C(=O)C3CCC(=O)N(Cc4ccccc4F)C3)CC2)c1C (configuration not stated) | -9.79 |
| CCn1cc(/C=C(\NC(=O)c2ccccc2)C(=O)N2CCOCC2)c2ccccc21 | 9.74 |
| Nc1no[n+]([O-])c1-c1ccccc1 | 7.71 |
| CCCC(=O)Nc1cc(-c2nc3ncccc3o2)ccc1Cl | 6.17 |
| Cc1ccc(-c2nn(CCC(=O)O)cc2/C=C\C(=O)c2ccc(Br)cc2)cc1 | -9.64 |
| O=C(O)CCn1cc(/C=C2/NC(=S)N(c3ccccc3)C2=O)c(-c2ccccc2)n1 | 7.18 |
| NC(=S)N/N=C/c1cn(CCC(=O)O)nc1-c1cccc(Br)c1 | 12.2 |
| O=C(O)CCn1cc(/C=C2\NC(=S)N(c3ccccc3)C2=O)c(-c2ccc(Br)cc2)n1 | 0.36 |
| O=Cc1cn(CCC(=O)O)nc1-c1cccc(Br)c1 | -0.73 |
| O=C(O)CCn1cc(C(=O)O)c(-c2ccccc2)n1 | 9.41 |
| Cc1ccc(C2=NN3C(=O)c4ccccc4C3C2)cc1 (configuration not stated) | -20.3 |
| COCCC(=O)N1CCCC(C(=O)c2ccccc2SC)C1 (configuration not stated) | 1.95 |
| COc1ccc(-n2nnnc2SCC(=O)Nc2cccc(O)c2)cc1 | 8.11 |
| CCOC(=O)C1(Cc2cccc(OC)c2)CCN(Cc2cccc3cnccc23)CC1 | -0.92 |
| O=C(C=Cc1ccco1)N1CCOCC1 | 8.8 |
| CN(C)c1ccc(C=C2C=C(c3ccccc3)OC2=O)cc1 | -3.66 |
| Cc1ccc(C=C2C=C(c3ccccc3)OC2=O)cc1 | 11.5 |
